Bioassay records: PubChem BioAssay, National Center for Advancing Translational Sciences (NCATS)
NIH3T3 tox: kills NIH 3T3 cells; NIH 3T3 viability, CellTiter-Glo ATP luminescence, 48-72 h; Potency, µM (top dose mostly 96.7 µM), hits mostly inhibitors; 94,000 tested, 4.3% active; further: nearly all actives have a fitted effect of over 55% in size
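First NIH 3T3 cells are plated at 400 cells/well; next compound is pinned in; then plates incubate 48 or 72 hr at 37 °C; finally CellTiter-Glo is added and luminescence read after 10 min.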
Luciferase inh: inhibitors of firefly (Photinus pyralis) luciferase; purified P. pyralis luciferase, luminescence, biochemical; Potency, µM (series often up to 115 µM), usual class: inhibitors; 76,000 tested, 2.5% active; AID 1347043; further: nearly all actives have a fitted effect of over 65% in size
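Luminescence read by CCD imaging after purified firefly luciferase (10nM final) was added to substrate buffer holding 10uM D-luciferin and 10uM ATP, pH 7.5, pre-dosed with compound.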
hNpr1 antagonist: human Npr1 receptor antagonism; P16066; 76,000 tested, 1.6% active; AID 1347048; Potency, µM (highest dose often 46.3 µM), actives largely listed as inhibitors; HEK293 hNpr1 GloSensor cGMP, ANP-stimulated luminescence; calls by dose curve; further: nearly all actives have a fitted effect of over 60% in size
Target sequence (P16066 whole entry, looked up): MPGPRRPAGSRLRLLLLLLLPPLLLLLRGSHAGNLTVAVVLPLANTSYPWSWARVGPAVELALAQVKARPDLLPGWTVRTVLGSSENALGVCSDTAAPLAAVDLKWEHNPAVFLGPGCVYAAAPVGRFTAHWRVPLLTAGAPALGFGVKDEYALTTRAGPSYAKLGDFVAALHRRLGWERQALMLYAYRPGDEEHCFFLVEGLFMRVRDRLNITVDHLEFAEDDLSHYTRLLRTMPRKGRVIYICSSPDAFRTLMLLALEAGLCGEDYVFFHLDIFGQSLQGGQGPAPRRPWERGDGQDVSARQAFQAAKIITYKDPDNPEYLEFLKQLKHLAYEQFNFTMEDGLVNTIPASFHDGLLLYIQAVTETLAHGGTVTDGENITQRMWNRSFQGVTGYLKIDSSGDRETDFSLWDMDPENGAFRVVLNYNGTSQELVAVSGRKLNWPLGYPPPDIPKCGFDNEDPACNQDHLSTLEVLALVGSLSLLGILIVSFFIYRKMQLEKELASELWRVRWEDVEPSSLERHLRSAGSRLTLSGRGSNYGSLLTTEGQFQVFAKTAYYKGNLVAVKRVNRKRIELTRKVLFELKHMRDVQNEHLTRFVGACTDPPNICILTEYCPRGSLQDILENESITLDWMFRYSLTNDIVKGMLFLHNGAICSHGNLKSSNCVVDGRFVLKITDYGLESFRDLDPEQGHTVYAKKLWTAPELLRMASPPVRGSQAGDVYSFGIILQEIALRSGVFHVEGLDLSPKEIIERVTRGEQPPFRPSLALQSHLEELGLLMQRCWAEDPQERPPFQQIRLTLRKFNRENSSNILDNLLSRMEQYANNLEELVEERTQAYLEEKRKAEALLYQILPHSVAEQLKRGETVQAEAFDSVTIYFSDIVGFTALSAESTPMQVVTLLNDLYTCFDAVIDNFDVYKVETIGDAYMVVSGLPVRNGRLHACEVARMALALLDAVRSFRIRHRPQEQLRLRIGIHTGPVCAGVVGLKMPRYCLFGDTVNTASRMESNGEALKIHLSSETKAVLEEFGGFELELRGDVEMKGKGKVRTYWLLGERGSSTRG
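Compound pre-incubated 30 min at room temperature on GloSensor-loaded HEK293 cells stably carrying hNpr1 and the pGS-40F cGMP biosensor. Stimulation uses hNppA at 0.1 nM final; luminescence is taken at baseline and 20 min post-agonist.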
HEK293 tox: HEK 293 cell cytotoxicity; HEK 293 viability, ATP luminescence (CellTiter-Glo), 48-72 h; Potency, µM (series often up to 115 µM), actives largely listed as inhibitors; 94,000 tested, 6.6% active; AID 1345083; further: nearly all actives have a fitted effect of over 60% in size
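HEK 293 cells seeded at 250 cells/well were exposed to compound for 48 or 72 hr at 37 degree Celsius. Viability taken as ATP content by CellTiter-Glo luminescence.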
Large screens that a line does not name were inactive; ! = not confirmed by another sample. In the library only some 11% were active in any assay of this set; here they are far more common. Unless noted, the call rests on the fitted dose curve; in most records, active means well fitted curve in the direction sought with a large enough effect; inconclusive means small, poorly fitted or top-dose-only effect, or another doubt; inactive means no such curve, though single readings can be large; an effect the other way counts as inactive or inconclusive.

Cc1ccc(C)c(S(=O)(=O)N2CCC(n3cnnc3C(C)C)CC2)c1	HEK293 tox inconclusive
CCOC(=O)C1(Cc2ccccc2C(F)(F)F)CCN(Cc2ccccn2)CC1	NIH3T3 tox inconclusive, HEK293 tox 40µM
c1cncc(-c2ccnc(NCC(c3cccnc3)N3CCCCC3)n2)c1 (centres undefined)	none
Cc1cccc(NC(=O)N2C[C@@H](F)C[C@H]2C(=O)N2CCc3ccccc3C2)c1	Luciferase inh inconclusive
CC(C)C1=NOC2(CCN(CC3CCCCC3)CC2)C1	none (no result: Luciferase inh, hNpr1 antagonist)
CC1Oc2ccc(NC(=O)c3ccc(Cl)cc3)cc2CN(Cc2cc(F)cc(F)c2)C1=O (centres undefined)	NIH3T3 tox inconclusive, HEK293 tox 20µM
CC1(C(=O)NCCOc2ccccc2)CCCc2cnc(Nc3cccnc3)nc21 (centres undefined)	NIH3T3 tox inconclusive, HEK293 tox 100µM
CN1CC2(CCCN(CC3CC3)C2)c2cc(C(=O)NCCc3ccccc3)ccc21 (centres undefined)	NIH3T3 tox 79µM, HEK293 tox inconclusive
O=C(Nc1ccccn1)[C@@H]1C[C@@H](c2ccc(F)cc2)N(Cc2ccccc2)C1	NIH3T3 tox inconclusive, hNpr1 antagonist inconclusive, HEK293 tox inconclusive
O=C(Cc1cccc(Cl)c1)NC1CCN(Cc2cccc(-c3ccc(F)c(F)c3)c2)CC1	NIH3T3 tox 15.8µM, HEK293 tox 20µM (no result: Luciferase inh, hNpr1 antagonist)
CCN(CC1CCCN(CCc2cccc(F)c2)C1)C(=O)CCc1ccccn1 (centres undefined)	none
COc1ccccc1CN1CCNc2cnc(OCc3cccnc3)cc2C1	HEK293 tox inconclusive
O=C1c2cnc(-c3ccc(Oc4ccccc4)cc3)nc2OCCN1CC1CC1	NIH3T3 tox 28µM, Luciferase inh inconclusive, hNpr1 antagonist 7.1µM, HEK293 tox inconclusive
CCn1c2c(c(=O)n1Cc1ccccc1)CCN(C(=O)c1scnc1C)C2	NIH3T3 tox inconclusive
Cc1noc(C)c1[S+](=O)([O-])N1CCC2(C1)C(=O)N(CCc1ccccc1)c1ccccc12 (centres undefined)	NIH3T3 tox inconclusive, HEK293 tox inconclusive
COc1ccccc1-c1cnc(NCc2ccccc2)c2c1CCO2	NIH3T3 tox 25.1µM, HEK293 tox inconclusive
CC1=C[C@@H](CNCc2ccncc2)[C@H](C(C)C)C[C@H]1Cc1nnc(-c2ccccc2F)o1	NIH3T3 tox inconclusive, hNpr1 antagonist inconclusive, HEK293 tox 20µM
CCOc1ccccc1C(=O)NC1CCN(c2cc(-c3ccc(OC)cc3)[nH]n2)C1 (centres undefined)	NIH3T3 tox 35.5µM, HEK293 tox inconclusive
CN1CCN(C(=O)C2CCCN(c3nc4ncccc4o3)C2)CC1 (centres undefined)	none
CCc1nc2c(c(-c3ccc(Cl)cc3)n1)CN(Cc1ccccc1)CC2	NIH3T3 tox 10µM, HEK293 tox 18µM
COc1ccc(NC(=O)c2nc(C(O)c3ccccc3)oc2C)cn1 (centres undefined)	HEK293 tox inconclusive
Cn1ncc2c(C(=O)NCc3cccnc3)cc(-c3cccc(C(F)(F)F)c3)nc21	NIH3T3 tox inconclusive, HEK293 tox 50µM (no result: Luciferase inh, hNpr1 antagonist)
CC1=C[C@@H](CNS(=O)(=O)c2ccc(C#N)cc2)[C@H](C(C)C)C[C@H]1CC(=O)NCc1ccc(C#N)cc1	NIH3T3 tox inconclusive, HEK293 tox inconclusive
CCN(C(=O)CCC(=O)N1CCC(C)(c2noc(-c3ccccn3)n2)CC1)c1ccccc1	HEK293 tox inconclusive
COCCN1CCCCCC(O)c2cc(C(=O)NCCN3CCCCC3)ccc21 (centres undefined)	none
FC(F)(F)c1ccc(CN2CCNc3cc(Nc4ccccc4)ncc3C2)cc1	NIH3T3 tox 25µM, Luciferase inh inconclusive, hNpr1 antagonist inconclusive, HEK293 tox 45µM
CN(C)c1ccc(CN2Cc3[nH]cnc3C[C@H]2c2nc(-c3ccncc3)no2)cc1	NIH3T3 tox inconclusive
COc1ccc(-c2ccccc2C(=O)NCc2ccc(F)cc2F)nn1	none (no result: Luciferase inh, hNpr1 antagonist)
COc1ccc(CNC(=O)C[C@@H]2CCNC[C@@H]2Cc2cc(CN3CCOCC3)on2)cc1	none
C=CCN1CCN(C(=O)CCC[C@@H]2[C@H]3CCCN4CCC[C@@H](CN2C(=O)c2ccccc2)[C@@H]34)CC1	none
O=C(Cc1cccc(F)c1)NC1CCN(c2cc(-c3cccs3)[nH]n2)C1 (centres undefined)	NIH3T3 tox inconclusive, HEK293 tox inconclusive
O=C(C[C@@H]1CCNC[C@@H]1Cc1cc(CC2CCCCC2)on1)NCc1ccco1	NIH3T3 tox 100µM, hNpr1 antagonist inconclusive, HEK293 tox 45µM
COc1ccc(C(=O)N2CCOCC3(CN(Cc4cccc(C#N)c4)C3)C2)cc1OC	NIH3T3 tox 79µM, HEK293 tox inconclusive
CC(C)Oc1ccccc1CN1C[C@@H](CO)[C@H](c2ccncc2)C1	NIH3T3 tox inconclusive, HEK293 tox 40µM
O=C(O)Cn1ccc2cc(OCC3CCN(C(=O)Cc4ccccc4)CC3)cnc21	NIH3T3 tox 100µM
COc1ccc(C(=O)NC2CCCN(c3cc(-c4ccccc4)[nH]n3)C2)cc1OC (centres undefined)	Luciferase inh 28µM, HEK293 tox inconclusive
c1cc(-c2cc(-c3ccncc3)c3cncn3c2)c2[nH]ccc2c1	NIH3T3 tox 40µM, Luciferase inh inconclusive, HEK293 tox 100µM
CCc1nc2c(c(-c3ccc(Cl)cc3)n1)CN(Cc1ccc(OC(F)(F)F)cc1)CC2	NIH3T3 tox 25µM, HEK293 tox inconclusive
Cc1ccc2nc3n(c2c1)[C@@H](CNCc1ccccc1)COC3	NIH3T3 tox inconclusive, hNpr1 antagonist inconclusive, HEK293 tox inconclusive
COCCNC(=O)C1(C)CCCc2cnc(Nc3ccccc3)nc21 (centres undefined)	NIH3T3 tox inconclusive, HEK293 tox inconclusive
CC(C)C1CN(C(=O)CNC(=O)N(C)C)CCCN1Cc1ccc(F)cc1 (centres undefined)	HEK293 tox inconclusive
C[C@H]1CCCN1C(=O)c1nnc(COc2ccc(C#N)cc2)n1-c1cccnc1	NIH3T3 tox 40µM, HEK293 tox inconclusive
CCOC(=O)C1(Cc2ccccc2F)CCCN(C(=O)c2ccc3c(c2)OCCO3)C1 (centres undefined)	NIH3T3 tox inconclusive, Luciferase inh inconclusive, HEK293 tox inconclusive
O=C(C1CCCN1C(=O)c1cccc(-c2ccccn2)c1)N1CCOCC1 (centres undefined)	none (no result: Luciferase inh, hNpr1 antagonist)
O=C(COc1ccccc1)N1CCOc2ccc(CN3CCc4ccccc4C3)cc2C1	NIH3T3 tox inconclusive, hNpr1 antagonist inconclusive, HEK293 tox 32µM
Cc1nc2ccc(C(=O)Nc3ccc4c(c3)C(=O)N3CCC[C@H]3C(=O)N4)cc2s1	none
CN1C[C@H](C(=O)Nc2cccc(F)c2)C[C@H]1c1cccc(C(F)(F)F)c1	NIH3T3 tox 50µM, HEK293 tox 63µM
Oc1ccc(-c2nc(C3CC3)nc3c2CN(Cc2ccc(C(F)(F)F)cc2)CC3)cc1	NIH3T3 tox inconclusive, HEK293 tox 89µM
COc1ccc(NC(=O)O[C@@H]2C=C[C@H](c3c(C)nn(-c4ccc(C)c(Cl)c4)c3C)C2)cc1	NIH3T3 tox inconclusive, HEK293 tox inconclusive
Cc1ccc(-n2nc(C)c([C@@H]3C=C[C@@H](N)C3)c2C)cc1Cl	NIH3T3 tox 28µM, Luciferase inh 71µM, HEK293 tox 40µM
N#Cc1cccc(CN2CCCC(c3nc4ccc(F)cc4c(=O)[nH]3)C2)c1 (centres undefined)	NIH3T3 tox inconclusive, HEK293 tox 45µM!
